# Measured values: PubChem BioAssay (NCATS)
# Results filed as inconclusive are left out. Entries that show only a call come without a potency. Active and inactive are the calls of the source. Calls follow the shape of the dose curve; as a rule, active = well fitted inhibition curve with a large enough effect; inconclusive = small, poorly fitted or top-dose-only effect; inactive = flat fitted curve, though single readings scatter.
# Test system: Zika virus NS2B-NS3 protease
# Assay: Primary screen GU AMC qHTS for Zika virus inhibitors (AID 1347154); also: nearly all actives have a fitted effect of over 70% in size
# Method in brief: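 Unlinked Zika NS2B hydrophilic domain–NS3 protease complex at 25 nM in 10 mM Tris-HCl pH 8.0, 0.01% Tween 20, with an AMC peptide substrate. Fluorescence change (340/450 nm) over 15 min at room temperature, normalized to controls, fitted to 4-parameter Hill.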
row,SMILES,Potency
1,O=C(O)CCNC(=O)c1ccccc1,inactive
2,COC(=O)C(c1ccccc1Cl)N1CCc2sccc2C1 (stereo unspecified),inactive
3,CC(=O)O[C@H]1C[C@@H]2CC[C@@H]3[C@H](CC[C@@]4(C)[C@H]3C[C@H]([N+]3(C)CCCCC3)[C@@H]4OC(C)=O)[C@@]2(C)C[C@@H]1N1CCCCC1,inactive
4,NS(=O)(=O)Cc1noc2ccccc12,inactive
5,Nc1nc(-c2ccccc2)c(Br)c(=O)[nH]1,inactive
6,Nc1ccc(C(=O)NCC(=O)O)cc1,inactive
7,CCNC(=O)/C=C/c1cccc(Br)c1,inactive
8,CCOc1ccc(NC(C)=O)cc1,inactive
9,NCc1ccccc1Sc1ccccc1CO,inactive
10,CCc1ccc(C(=O)C(C)CN2CCCCC2)cc1 (stereo unspecified),inactive
11,C[C@@H](O)[C@H]1C(=O)N2C(C(=O)O)=C([C@H]3CCCO3)S[C@H]12,inactive
12,CCCCCN=C(N)N/N=C/c1c[nH]c2ccc(OC)cc12,inactive
13,O=C1[C@H](CC[C@H](O)c2ccc(F)cc2)[C@@H](c2ccc(O)cc2)N1c1ccc(F)cc1,inactive
14,CC(=O)NO,inactive
15,CN(C)CCN1C(=O)c2ccccc2N(C)c2ccccc21,inactive
16,O=C(O)c1ccc(S(=O)(=O)N(Cl)Cl)cc1,inactive
17,NC(=S)N/N=C/c1cccnc1,inactive
18,C[N+]1(CC2COC(c3ccccc3)(C3CCCCC3)O2)CCCCC1 (stereo unspecified),inactive
19,CCCCCCCCCCCCSCCOCCO,inactive
20,O=C(Nc1cccc(C2=NCCN2)c1)Nc1cccc(C2=NCCN2)c1,inactive
21,CC(=O)OCC(=O)[C@H]1CC[C@H]2[C@@H]3CCC4=CC(=O)CC[C@]4(C)[C@H]3CC[C@]12C,inactive
